Records with an inconclusive call do not appear. Where a call stands in place of a potency, no number is given. Unmarked numbers belong to inactive results. Calls of active or inactive are those of the source. Calls come from the whole dose curve; as a rule, active = well fitted inhibition curve with a large enough effect in the repeat runs; inconclusive = weak or mixed curves, or effect the other way; inactive = no such curve, though single readings can be large or run the other way.
assay: qHTS assay to identify small molecule antagonists of the retinoic acid receptor (RAR) signaling pathway (AID 1159552; note: nearly all actives have a fitted effect of over 50% in size); settings: C3RL4 RARE luciferase reporter, retinol-stimulated, 6 h; series mostly up to 92.4 µM
From the text: National Center for Advancing Translational Sciences [NCATS]
NIH Chemical Genomics Center [NCGC]
U.S. Environmental Protection Agency [EPA]
National Institutes of Environmental Health Sciences [NIEHS]
National Toxicology Program [NTP]
U.S. Food and Drug Administration [FDA]
All-trans Retinoic acid (atRA) is the potent natural metabolite of retinol and plays an important role in normal embryonic development and maintenance of cellular phenotype in adult animals. atRA is the activating ligand for the retinoic acid receptors (RARs) which form heterodimers with retinoid X receptors (RXRs) on the retinoic acid response element (RARE). Through activation of the RAR/RXRs nuclear receptors, atRA regulates the transcription of a large number of protein-coding genes and regulatory RNAs. Intracellular levels of atRA are controlled by the retinol signaling pathway (RSP) that regulates the biosynthesis and catabolism of atRA to maintain physiological levels. Chemicals that interfere with the RSP can cause abnormal intracellular levels of atRA and therefore are potential developmental toxicants. To assess compounds for the potential adverse effect on embryonic development through interfering with retinol signaling, a cell-based RARE luciferase reporter gene assay was used. C3RL4 cell line (OARSA/CFSAN/FDA, Laurel, MD) was used to screen Tox21 10K compound library for identifying inhibitors of the RSP.
Tox21 Assay Protocol Summary:
C3RL4 cells were seeded at 1,000/well in 4 uL of assay medium into white solid 1,536-well tissue culture plates (Greiner Bio-One North America Inc. Monroe, NC) using a Multidrop Combi (Thermo Scientific, Waltham, MA) dispenser. After incubation at 37 C and 5% CO2 for an overnight, 23 nL of compounds dissolved in DMSO, positive control or DMSO only were transferred by a Pintool station (Kalypsys, San Diego, CA). One ul of 1 uM (final concentration) of Retinol was added right after the compound addition by using a Flying Reagent Dispenser (FRD) (Aurora Discovery, San Diego, CA). After 6 hr incubation at 37 C and 5% CO2, 5 uL of Amplite Luciferase reagent (AAT Bioquest Inc. Sunnyvale, CA) was added to each assay plate using an FRD. Luminescence was quantified on a ViewLux plate reader (PerkinElmer, Waltham, MA) after 30 min incubation at room temperature.
Potency is the fitted concentration of half-maximal effect.

Compound	Potency	activity, negative = inhibition
O=[N+]([O-])c1ccc2c3c(cccc13)CC2	inactive	–
CCOP(=S)(Oc1cnc(C(C)(C)C)nc1)OC(C)C (stereo not given)	inactive	–
Cc1nnc2n1-c1sc(CCC(=O)N3CCOCC3)cc1C(c1ccccc1Cl)=NC2	inactive	–
CC(Oc1ccc(Oc2ncc(C(F)(F)F)cc2Cl)cc1)C(=O)O (stereo not given)	inactive	–
N#Cc1ccncc1	inactive	–
BrCCCCCCBr	inactive	–
CCOC(=O)NC(=S)Nc1ccccc1NC(=S)NC(=O)OCC	inactive	–
COC(=O)c1ccccc1S(=O)(=O)NC(=O)N(C)c1nc(C)nc(OC)n1	inactive	–
CCCSP(=S)(OCC)Oc1ccc(Cl)cc1Cl (stereo not given)	inactive	–
CC(C)(C)OC(=O)c1ncn2c1[C@@H]1CCCN1C(=O)c1c(Br)cccc1-2	inactive	–
C#C[C@]1(O)C=C[C@H]2[C@@H]3CCC4=CC(=O)CC[C@@H]4[C@H]3CC[C@@]21CC	11.9 µM (active)	–
COc1cc2c(cc1OC)[C@@]13CCN4CC5=CCO[C@H]6CC(=O)N2[C@H]1[C@H]6[C@H]5C[C@H]43	inactive	–
CCC/C(=N\OCC)C1=C(O)CC(CC(C)SCC)CC1=O (stereo not given)	inactive	–
CNNC	inactive	–
O=C1c2ccccc2C(=O)c2ccccc21	–	14.2% [at 19 µM]
CN1CCN(C(=O)O[C@H]2c3nccnc3C(=O)N2c2ccc(Cl)cn2)CC1	inactive	–
Cc1nc(N)nc(N)n1	inactive	–
ClC(Br)Br	inactive	–
CS(=O)(=O)c1cc(C(F)(F)F)ccc1C(=O)c1cnoc1C1CC1	inactive	–
c1cc2c(c(N3CCNCC3)c1)OCCO2	inactive	–

Compound	Potency	activity, negative = inhibition
COC(=O)c1c(C(F)F)nc(C(F)(F)F)c(C2=NCCS2)c1CC(C)C	inactive	–
ClCCOCOCCCl	inactive	–
CCOP(=S)(OCC)Oc1nc(Cl)n(C(C)C)n1	inactive	–
CCOc1nc(C(Cl)(Cl)Cl)ns1	inactive	–
C=C(C)CN(CC)c1c([N+](=O)[O-])cc(C(F)(F)F)cc1[N+](=O)[O-]	inactive	–
Nc1c(Br)cc([N+](=O)[O-])cc1[N+](=O)[O-]	inactive	–
CCCSP(=O)(OCC)Oc1ccc(Br)cc1Cl (stereo not given)	inactive	–
CCCCCCBr	inactive	–
CC1COC2(c3ccccc3Cl)c3cc(Cl)ccc3NC(=O)CN12 (stereo not given)	29.8 µM (active)	–
C=CC1CC=CCC1 (stereo not given)	inactive	–
N#CC(Cl)(Cl)Cl	inactive	–
C#CCN1C(=O)COc2cc(F)c(N3C(=O)C4=C(CCCC4)C3=O)cc21	inactive	–
CC(Cl)(Cl)[N+](=O)[O-]	inactive	–
C=CCC1=C(C)[C@@H](OC(=O)[C@@H]2[C@@H](C=C(C)C)C2(C)C)CC1=O	27.3 µM (active)	–
COC(=O)c1ccccc1S(=O)(=O)NC(=O)Nc1nc(C)cc(C)n1	inactive	–
CNC(=O)N(C)c1nc2ccccc2s1	inactive	–
[As]#[In]	inactive	–
CSc1ccc(C(=O)C(C)(C)N2CCOCC2)cc1	inactive	–
N#CC(CCc1ccc(Cl)cc1)(Cn1cncn1)c1ccccc1 (stereo not given)	61.1 µM (active)	–
O=C1OC(=O)C2C1C1(Cl)C(Cl)=C(Cl)C2(Cl)C1(Cl)Cl (stereo not given)	inactive	–
